Outcome data for 33 molecules are collected here from PubChem BioAssay (NCATS).

The source made the active and inactive calls. The call rests on the fitted dose curve; in most records, active means well fitted activation curve with a large enough effect; inconclusive means small, poorly fitted or top-dose-only effect; inactive means flat fitted curve, though single readings scatter.

This test in a line: Cellular Toxicity (caspase-3) SK-N-SH (AID 661). The note with it: SK-N-SH caspase-3 activation, qHTS, DMSO as zero, staurosporine as full; series mostly up to 91.7 µM. In short, it runs like this: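 Human SK-N-SH neuroblastoma cells, 1500/well, were exposed to compounds for 16 hours at 37 °C. Caspase-Glo 3/7 luminescence was normalized to DMSO (basal) and 10 uM staurosporine (100%), and AC50 came from a Hill fit.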
For orientation: In qHTS, concentration-response curves come from the screen itself.
Regarding `O=CNc1ccccc1`, the outcome was inactive. Next, `Cc1ccc(C#N)cc1`: “inactive”; `CC(C)C=O`: “inactive”. Next, `CCCCCCC=O`: “inactive”.

On to `CN(C)c1cccc(O)c1`, for which the outcome was inactive. Next, `O=C(O)c1ccc(Cl)cc1Cl`: “inactive”; `CCCC(Cl)CCCC(Cl)CCC(Cl)CCC(Cl)CCC(Cl)CCCC(Cl)CCC` (stereo not drawn): “inactive”.

Turning to `CNC(=O)c1ccccc1`, the molecule was called inactive. Turning to `ClCCl`, the molecule was classed as inactive. Next, `CC(=O)Nc1ccc(C)cc1`: “inactive”; `CC(C)(c1cc(Br)c(OCC(Br)CBr)c(Br)c1)c1cc(Br)c(OCC(Br)CBr)c(Br)c1` (stereo not drawn): “inactive”. Next, `CC(=O)Nc1ccc(N)cc1`: “inactive”; `Cc1ccccc1C(N)=O`: “inactive”; `CC(=O)C1(C)CC2=C(CCCC2(C)C)CC1C` (stereo not drawn): “inactive”. Next, `CC(C=O)Cc1ccc(C(C)(C)C)cc1` (stereo not drawn): “inactive”; `CCCCN(CCO)CCCC`: “inactive”. Turning to `CC(O)CC(C)O` (stereo not drawn), the molecule was called inactive. Next, `OCCO`: “inactive”; `CC(=O)OC(C)=O`: “inactive”. Next, `NS(=O)(=O)O`: “inactive”.

Turning to `CCOC(=O)C(C)C(C)=O` (stereo not drawn), the molecule was called inactive. Next, `Cc1ccc(C)c([N+](=O)[O-])c1`: “inactive”; `C=C(C)C(=O)OCCCCCCCCCC`: “inactive”; `COC(=O)CCCC(=O)OC`: “inactive”.

In the case of `c1ccc(Nc2ccccc2)cc1`, the result was inactive.

Turning to `O=C(O)c1cc(Cl)cc(Cl)c1`, the outcome was inactive.

As for `CC/C=C1/OC(=O)c2ccccc21`, the molecule was called inactive.

Take `Cc1ccco1`: the call was inactive.

As for `NCCCCCCN`, the result was inactive. Next, `BrC/C=C/CBr`: “inactive”; `CC(=C/C=C/C(C)=C/C=C/C=C(C)/C=C/C=C(C)/C=C/C(=O)O)/C=C/C(=O)O`: “inactive”.

For the molecule `CCOC(C)(C)C`, the molecule was classed as inactive. In the case of `O=C(O)c1cccc(Cl)c1Cl`, the molecule was classed as inactive.
